For seven compounds, inhibition results are on record in ChEMBL document CHEMBL1961873, “Compounds: GSK PKIS; Assays: Nanosyn kinase panel” (2012).

The target of assay [1] is T1, Muscle, skeletal receptor tyrosine-protein kinase (Homo sapiens) (UniProt O15146).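 Note: reported value is the mean percent inhibition of MuSK kinase.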
T1 sequence (whole entry): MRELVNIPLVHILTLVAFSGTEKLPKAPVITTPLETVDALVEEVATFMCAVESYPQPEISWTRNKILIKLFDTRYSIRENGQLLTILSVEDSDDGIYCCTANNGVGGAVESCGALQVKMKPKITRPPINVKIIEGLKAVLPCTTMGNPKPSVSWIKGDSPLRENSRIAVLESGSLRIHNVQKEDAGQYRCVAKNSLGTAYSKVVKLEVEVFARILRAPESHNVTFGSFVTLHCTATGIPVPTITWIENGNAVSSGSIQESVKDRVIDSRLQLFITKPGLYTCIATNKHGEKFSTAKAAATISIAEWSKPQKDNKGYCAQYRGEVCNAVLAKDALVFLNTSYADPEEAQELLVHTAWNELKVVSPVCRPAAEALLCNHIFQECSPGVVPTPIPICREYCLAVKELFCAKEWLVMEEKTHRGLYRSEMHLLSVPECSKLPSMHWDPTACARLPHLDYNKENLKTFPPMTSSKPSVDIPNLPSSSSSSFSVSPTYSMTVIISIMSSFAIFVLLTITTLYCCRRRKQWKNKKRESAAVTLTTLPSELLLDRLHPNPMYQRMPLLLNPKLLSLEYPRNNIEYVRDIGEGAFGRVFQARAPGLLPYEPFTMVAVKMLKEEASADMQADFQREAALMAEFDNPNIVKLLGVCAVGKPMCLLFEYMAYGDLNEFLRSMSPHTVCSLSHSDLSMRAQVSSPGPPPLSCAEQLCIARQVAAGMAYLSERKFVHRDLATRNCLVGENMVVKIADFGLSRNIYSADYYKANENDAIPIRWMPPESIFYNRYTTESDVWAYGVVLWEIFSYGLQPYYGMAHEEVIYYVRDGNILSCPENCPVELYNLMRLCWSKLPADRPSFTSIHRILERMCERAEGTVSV
The settings on record: at 1 µM.

The target in assay [2] is Platelet-derived growth factor receptor alpha (Homo sapiens) (UniProt P16234). The settings on record: at 0.1 µM.
For assay [3] the target is unchanged. The settings on record: at 1 µM.
In assay [4] the test system is Platelet-derived growth factor receptor alpha (Homo sapiens), P16234 [D842V]. The settings on record: at 0.1 µM.
Sequence of Platelet-derived growth factor receptor alpha (Homo sapiens), P16234 [D842V] (P16234 whole entry D842V): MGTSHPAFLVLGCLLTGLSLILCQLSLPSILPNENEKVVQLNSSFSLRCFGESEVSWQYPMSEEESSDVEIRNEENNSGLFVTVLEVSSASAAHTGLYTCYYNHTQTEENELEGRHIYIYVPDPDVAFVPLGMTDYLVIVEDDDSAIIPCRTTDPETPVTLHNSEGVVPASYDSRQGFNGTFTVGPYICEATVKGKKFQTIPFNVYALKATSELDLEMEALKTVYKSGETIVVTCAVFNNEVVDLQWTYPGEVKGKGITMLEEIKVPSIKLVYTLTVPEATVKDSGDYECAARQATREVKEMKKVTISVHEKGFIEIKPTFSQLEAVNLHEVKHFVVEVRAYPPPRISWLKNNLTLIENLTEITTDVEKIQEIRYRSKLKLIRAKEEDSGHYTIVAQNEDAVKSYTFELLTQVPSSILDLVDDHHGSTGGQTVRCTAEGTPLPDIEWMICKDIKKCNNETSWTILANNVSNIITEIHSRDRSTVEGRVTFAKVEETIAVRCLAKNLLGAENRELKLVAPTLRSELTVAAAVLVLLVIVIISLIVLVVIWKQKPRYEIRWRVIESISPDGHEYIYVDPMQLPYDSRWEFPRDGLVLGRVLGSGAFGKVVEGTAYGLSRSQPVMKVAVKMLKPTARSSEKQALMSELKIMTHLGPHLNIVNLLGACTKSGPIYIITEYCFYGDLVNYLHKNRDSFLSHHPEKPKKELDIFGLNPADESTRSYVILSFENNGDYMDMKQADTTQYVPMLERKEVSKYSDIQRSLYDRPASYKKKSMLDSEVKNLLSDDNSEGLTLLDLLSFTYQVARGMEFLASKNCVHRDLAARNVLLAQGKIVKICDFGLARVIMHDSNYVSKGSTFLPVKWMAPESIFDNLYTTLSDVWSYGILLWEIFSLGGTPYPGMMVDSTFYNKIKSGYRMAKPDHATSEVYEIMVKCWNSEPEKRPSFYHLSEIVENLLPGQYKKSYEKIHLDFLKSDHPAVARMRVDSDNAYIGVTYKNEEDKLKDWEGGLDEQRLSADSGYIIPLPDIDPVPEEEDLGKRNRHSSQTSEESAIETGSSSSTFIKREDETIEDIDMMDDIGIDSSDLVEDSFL
The test system is the same in assay [5]. The settings on record: at 1 µM.
The test system of assay [6] is Platelet-derived growth factor receptor alpha (Homo sapiens), P16234 [T674I]. The settings on record: at 0.1 µM.
Sequence of Platelet-derived growth factor receptor alpha (Homo sapiens), P16234 [T674I] (P16234 whole entry T674I): as the sequence (P16234 whole entry D842V) above, with T674I, V842D counted along it
Assay [7] shares this test system. The settings on record: at 1 µM.
Assay [8] concerns Platelet-derived growth factor receptor alpha (Homo sapiens), P16234 [V561D]. The settings on record: at 0.1 µM.
Assay [9] has the same test system. The settings on record: at 1 µM.
Assay [10] has as its target Platelet-derived growth factor receptor beta (Homo sapiens) (UniProt P09619). The settings on record: at 0.1 µM.
Assay [11] shares this target. The settings on record: at 1 µM.
The target in assay [12] is Tyrosine-protein kinase FRK (Homo sapiens) (UniProt P42685). The settings on record: at 0.1 µM.
Sequence of Tyrosine-protein kinase FRK (Homo sapiens) (P42685 whole entry): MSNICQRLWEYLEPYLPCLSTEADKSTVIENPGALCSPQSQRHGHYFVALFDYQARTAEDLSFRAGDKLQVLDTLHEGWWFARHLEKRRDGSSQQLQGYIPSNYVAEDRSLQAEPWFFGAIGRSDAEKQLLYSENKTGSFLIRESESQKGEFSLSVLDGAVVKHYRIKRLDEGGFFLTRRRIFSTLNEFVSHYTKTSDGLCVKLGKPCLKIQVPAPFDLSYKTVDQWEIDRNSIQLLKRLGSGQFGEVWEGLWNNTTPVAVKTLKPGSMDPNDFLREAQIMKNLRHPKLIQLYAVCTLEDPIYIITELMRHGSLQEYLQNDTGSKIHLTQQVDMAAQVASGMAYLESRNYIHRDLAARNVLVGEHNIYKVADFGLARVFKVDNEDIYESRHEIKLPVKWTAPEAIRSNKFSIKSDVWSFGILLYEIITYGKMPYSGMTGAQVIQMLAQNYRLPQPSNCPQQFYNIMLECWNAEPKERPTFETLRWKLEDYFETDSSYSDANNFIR
The target is the same in assay [13]. The settings on record: at 1 µM.
Assay [14] has as its target Protein-tyrosine kinase 2-beta (Homo sapiens) (UniProt Q14289). The settings on record: at 0.1 µM.
Assay [15] has the same target. The settings on record: at 1 µM.
Assay [16] deals with Proto-oncogene tyrosine-protein kinase receptor Ret (Homo sapiens) (UniProt P07949). The settings on record: at 0.1 µM.
Assay [17] shares this target. The settings on record: at 1 µM.
Assay [18] relates to Proto-oncogene tyrosine-protein kinase receptor Ret (Homo sapiens), P07949 [V804L]. The settings on record: at 0.1 µM.
Assay [19] shares this test system. The settings on record: at 1 µM.
In assay [20] the test system is Proto-oncogene tyrosine-protein kinase receptor Ret (Homo sapiens), P07949 [Y791F]. The settings on record: at 0.1 µM.
Sequence of Proto-oncogene tyrosine-protein kinase receptor Ret (Homo sapiens), P07949 [Y791F] (P07949 whole entry Y791F): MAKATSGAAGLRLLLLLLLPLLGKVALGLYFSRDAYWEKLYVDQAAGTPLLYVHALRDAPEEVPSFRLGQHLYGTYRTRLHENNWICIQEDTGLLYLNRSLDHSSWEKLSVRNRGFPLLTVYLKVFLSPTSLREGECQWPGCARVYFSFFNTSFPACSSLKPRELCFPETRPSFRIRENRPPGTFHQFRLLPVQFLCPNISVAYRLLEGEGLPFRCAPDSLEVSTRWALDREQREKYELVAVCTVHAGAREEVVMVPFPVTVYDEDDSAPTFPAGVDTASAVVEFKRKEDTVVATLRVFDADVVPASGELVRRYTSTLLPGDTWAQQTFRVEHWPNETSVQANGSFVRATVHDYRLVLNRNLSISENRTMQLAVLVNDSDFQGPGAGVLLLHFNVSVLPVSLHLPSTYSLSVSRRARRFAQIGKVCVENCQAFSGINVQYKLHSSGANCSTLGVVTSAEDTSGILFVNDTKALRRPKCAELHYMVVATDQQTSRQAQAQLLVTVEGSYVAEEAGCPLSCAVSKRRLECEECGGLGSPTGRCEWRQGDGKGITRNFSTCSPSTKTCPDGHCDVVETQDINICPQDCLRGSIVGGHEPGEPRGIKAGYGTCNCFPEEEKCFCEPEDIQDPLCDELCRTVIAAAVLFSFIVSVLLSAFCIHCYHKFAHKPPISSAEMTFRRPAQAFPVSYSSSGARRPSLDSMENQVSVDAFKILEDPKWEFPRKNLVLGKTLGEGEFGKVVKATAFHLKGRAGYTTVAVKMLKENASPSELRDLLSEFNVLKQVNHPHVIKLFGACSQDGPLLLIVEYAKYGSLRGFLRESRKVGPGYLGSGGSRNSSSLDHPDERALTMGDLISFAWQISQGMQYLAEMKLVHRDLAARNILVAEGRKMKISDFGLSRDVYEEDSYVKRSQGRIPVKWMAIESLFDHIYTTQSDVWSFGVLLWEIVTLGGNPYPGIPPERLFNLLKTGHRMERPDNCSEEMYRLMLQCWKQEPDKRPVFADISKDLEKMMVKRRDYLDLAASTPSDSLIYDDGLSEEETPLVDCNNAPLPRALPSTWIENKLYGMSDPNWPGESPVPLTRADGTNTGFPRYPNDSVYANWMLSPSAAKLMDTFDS

Sequence of Platelet-derived growth factor receptor beta (Homo sapiens) (P09619 whole entry): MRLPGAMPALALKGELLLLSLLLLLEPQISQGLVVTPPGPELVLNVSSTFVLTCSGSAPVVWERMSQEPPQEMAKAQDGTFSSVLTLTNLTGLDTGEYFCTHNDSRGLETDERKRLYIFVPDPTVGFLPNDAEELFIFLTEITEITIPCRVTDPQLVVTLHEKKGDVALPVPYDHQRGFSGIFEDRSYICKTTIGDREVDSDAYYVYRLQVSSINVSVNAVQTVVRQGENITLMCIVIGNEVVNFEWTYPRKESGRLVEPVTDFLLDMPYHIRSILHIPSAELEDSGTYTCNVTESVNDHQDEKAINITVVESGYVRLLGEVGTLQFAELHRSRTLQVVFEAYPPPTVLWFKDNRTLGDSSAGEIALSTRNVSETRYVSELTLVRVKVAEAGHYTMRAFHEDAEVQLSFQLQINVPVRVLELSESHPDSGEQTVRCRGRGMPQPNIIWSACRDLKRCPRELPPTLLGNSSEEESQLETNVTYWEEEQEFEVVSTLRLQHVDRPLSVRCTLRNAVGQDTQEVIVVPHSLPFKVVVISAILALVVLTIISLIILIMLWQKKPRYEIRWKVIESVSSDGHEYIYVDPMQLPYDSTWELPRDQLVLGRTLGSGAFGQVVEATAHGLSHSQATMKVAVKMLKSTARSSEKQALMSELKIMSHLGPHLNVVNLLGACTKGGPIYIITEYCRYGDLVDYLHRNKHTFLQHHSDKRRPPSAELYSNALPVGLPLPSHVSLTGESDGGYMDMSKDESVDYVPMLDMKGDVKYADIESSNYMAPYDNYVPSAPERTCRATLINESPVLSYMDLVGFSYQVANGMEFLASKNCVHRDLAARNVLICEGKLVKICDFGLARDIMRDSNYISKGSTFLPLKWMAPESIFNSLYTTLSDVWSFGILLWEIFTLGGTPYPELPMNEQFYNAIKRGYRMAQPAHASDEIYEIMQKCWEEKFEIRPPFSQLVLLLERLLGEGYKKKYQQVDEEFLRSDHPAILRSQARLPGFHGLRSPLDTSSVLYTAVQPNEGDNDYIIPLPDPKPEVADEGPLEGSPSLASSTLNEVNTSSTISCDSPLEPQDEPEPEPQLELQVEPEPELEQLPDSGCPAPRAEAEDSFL

The term inhibition denotes the relative decrease from the control value, in per cent. Turning to `COc1ccc(-c2nn3ncccc3c2-c2ccnc(Nc3ccc(Cl)c(C(F)(F)F)c3)n2)cc1`, the inhibition worked out at 1.1% in assay [1]; 3.58% in assay [2]; 7.86% in assay [3]; 0.96% in [4]; 1.8% in assay [5]; 3.16% in [6]. Besides, the inhibition in assay [7] worked out at 5.2%; in [8] it was 3.43%; in assay [9] it was 3.24%; in [10], 2.18%; in [11] it was 5.76%; in assay [12] it was 1.65%. In addition, the inhibition in assay [13] was 0.79%; in assay [14], 5.54%; in assay [15], 10.5%; in [16], 2.17%; in assay [17], -0.91%; in assay [18] it was 2.33%. Besides, the figures for the inhibition in assay [19] and in [20] were 6.71% and 2.51%, respectively.
Turning to `COc1cc(C=NNc2ncnc3c2cnn3-c2ccccc2)ccc1O`, the inhibition amounted to 43.8% in assay [1]; 28.2% in assay [2]; 78.2% in [3]; 24.6% in [4]; 79.5% in assay [5]; 13.7% in assay [6]. Moreover, the inhibition was determined as 39.1% in assay [7]; 15.1% in assay [8]; 68.9% in [9]; 18.1% in assay [10]; 68.9% in [11]; 0.86% in assay [12]. Also, the inhibition in assay [13] amounted to 3.44%; in [14] it was 4.69%; in assay [15] it was 14.2%; in assay [16], 43.5%; in assay [17], 80.6%; in assay [18], 13.6%. Further, the inhibition in assay [19] came to 46.3%; in [20], 36.3%.
With `COc1ccc(-c2coc3ncnc(N)c23)cc1`, the inhibition in assay [1] is 9.1%; in assay [2], 8.72%; in [3] it was 16.2%; in assay [4], 3.41%; in assay [5] it was 6.25%; in assay [6], 5.4%. Further, the inhibition in [7] amounted to 5.37%; in [8], 6.46%; in [9], 28%; in assay [10], 3.23%; in assay [11], 12.1%; in assay [12] it was 1.9%. The inhibition was determined as 2.14% in assay [13]; 4.27% in [16]; 11.7% in assay [17]; 4.56% in [18]; 5.32% in [19]; 10.4% in assay [20].
As for `Cc1ccc(NC(=O)c2ccnc(N3CCCC3)c2)cc1-c1ccc(C(=O)NCC2CC2)cc1`, the inhibition in [1] turned out to be 9.18%; in [2] it was 9.86%; in assay [3], 20.7%; in [4], 3.63%; in [5], 5.68%; in assay [6], 6.03%. The inhibition in [7] stood at 5.86%; in assay [8] it was 2.7%; in [9], 11.8%; in assay [10], 6.34%; in assay [11] it was 13.4%; in assay [12] it was 2.28%. Besides, the inhibition in assay [13] is 2.38%; in assay [14], 12.2%; in [15], 9.43%; in assay [16], 6.99%; in assay [17], 9.44%; in assay [18], 8.29%. The inhibition in assay [19] is 9.54%; in [20] it was 10.7%.
As to `CS(=O)(=O)CCNCc1nc(-c2ccc3ncnc(Nc4ccc(F)c(Cl)c4)c3c2)cs1`, the inhibition was determined as 2.48% in assay [1]; 11.7% in [2]; 25.9% in assay [3]; 1.4% in assay [4]; 10.4% in [5]; 10.8% in assay [6]. Also, the inhibition in [7] was 8.67%; in assay [8], 2.8%; in [9], 9.09%; in [10], 3.34%; in assay [11], 9.07%; in assay [12], -0.58%. Also, the inhibition in assay [13] is 2.43%; in assay [14], -0.72%; in assay [15], 1.64%; in assay [16], 4.76%; in [17] it was 13.1%; in [18] it was 5.1%. The inhibition in assay [19] worked out at 11%; in assay [20], 7.75%.
As to `COC(=O)Nc1nc2cc(Oc3ccc(NC(=O)Nc4cccc(C(=O)O)c4)cc3)ccc2[nH]1`, the inhibition in [1] came out at 2.82%; in assay [2] it was 10.8%; in assay [3] it was 39.3%; in assay [4], 0.99%; in assay [5], 1.56%; in assay [6], 6.17%. For the same compound, the inhibition was 35.1% in assay [7]; 18.8% in assay [8]; 43.9% in assay [9]; 6.26% in assay [10]; 16.2% in assay [11]; 0.4% in assay [12]. In addition, the inhibition in assay [13] is 0.91%; in [14], -5.8%; in assay [15], 6.37%; in assay [16] it was 7.47%; in assay [17], 14.1%; in assay [18], 2.8%. The inhibition in assay [19] worked out at 15%; in assay [20], 1.53%.
Turning to `Nc1ncnc2occ(-c3ccc(NC(=O)Nc4cc(C(F)(F)F)cc(C(F)(F)F)c4)cc3)c12`, the inhibition was 89.3% in assay [1]; 79.8% in [2]; 79.7% in assay [3]; 14.7% in assay [4]; 66.7% in assay [5]; 60.3% in assay [6]. In addition, the inhibition was determined as 94.9% in assay [7]; 90.5% in assay [8]; 96% in assay [9]; 67.8% in assay [10]; 81.5% in assay [11]; 1.36% in [12]. For the same compound, the inhibition in assay [13] worked out at 4.51%; in assay [14] it was 8.32%; in assay [15], 19.4%; in assay [16], 76.4%; in assay [17], 81.4%; in assay [18], 38.4%. In addition, the inhibition stood at 77% in [19] and 60.7% in assay [20].
